Our source for the max activity values is PubChem BioAssay AID1224921 (Broad Institute, 2016).

The campaign covered roughly 1,400 compounds. About 350 (25%) were called active. About 2% were inconclusive and are not listed. No rule for the calls is given here. Only a sample is shown. Entries with a potency or affinity are not part of this list.

The nature of the test: inhibitors of Clostridioides difficile proliferation – 4-point retest, confirmation (AID 1224921).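 Also: plate controls were DMSO wells for no effect and levofloxacin 16 µg/mL wells for full effect.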 To be noted: Clostridioides difficile clinical isolate growth, OD600, 24 h, stronger effect = lower value; at 30 µM unless noted.
As to `CNC[C@@H]1Oc2cc(-c3cccnc3)ccc2S(=O)(=O)N([C@@H](C)CO)C[C@H]1C`, the max activity was -5.58% [at 1.95 µM] (inactive). The result for `COc1ccc(-c2cnc3c(c2)C(=O)N([C@H](C)CO)C[C@H](C)[C@H](CN(C)C(=O)Nc2ccc(F)cc2)O3)cc1` reads 13.9% (inactive); that for `Cc1ccc(-c2ccc3c(c2)O[C@H](CN(C)Cc2ccncc2)[C@H](C)CN([C@@H](C)CO)S3(=O)=O)cc1`, 37.3% (inactive).

As to `CCS(=O)(=O)Nc1ccc2c(c1)C(=O)N(C)C[C@@H](OC)[C@@H](C)CN(CC1CCCC1)[C@H](C)CO2`, the max activity was 10.5% (inactive). As to `C[C@H](CO)N1C[C@H](C)[C@@H](CN(C)Cc2ccncc2)Oc2cc(C3=CCCCC3)ccc2S1(=O)=O`, the max activity was 25.5% [at 28.5 µM] (inactive). To `O=C(C[C@@H]1C[C@@H]2c3cc(NC(=O)CC4CC4)ccc3O[C@@H]2[C@@H](CO)O1)NCc1cc(F)ccc1F` belongs 18.5% (inactive); to `CO[C@@H]1CN(C)C(=O)c2cc(NC(=O)C3CCC3)ccc2OC[C@@H](C)N(Cc2ccncc2)C[C@@H]1C`, -8.85% [at 8 µM] (inactive).

As to `C[C@H]1CN([C@@H](C)CO)S(=O)(=O)c2ccc(-c3ccccc3F)cc2O[C@@H]1CN(C)Cc1cccnc1`, the max activity is 16.6% (inactive). The result for `CO[C@@H]1CN(C)C(=O)c2ccc(NC(=O)c3ccc(Oc4ccccc4)cc3)cc2OC[C@@H](C)N(C(C)=O)C[C@H]1C` reads -13.9% [at 2.1 µM] (inactive); that for `O=C(C[C@@H]1C=C[C@@H](NC(=O)c2cccc(F)c2)[C@H](CO)O1)Nc1nccs1`, 13.9% (inactive); that for `COc1ccc(S(=O)(=O)Nc2ccc3c(c2)C(=O)N([C@@H](C)CO)C[C@@H](C)[C@@H](CN(C)C(=O)CCC(F)(F)F)OCCCC[C@H](C)O3)cc1`, -14.1% [at 8 µM] (inactive). Regarding `CO[C@H]1CN(C)C(=O)c2cc(NS(=O)(=O)c3cccc(F)c3)ccc2OC[C@@H](C)N(Cc2cc(F)ccc2F)C[C@H]1C`, the max activity is -7.98% [at 1.95 µM] (inactive). The result for `C[C@H](CO)N1C[C@H](C)[C@@H](CN(C)Cc2cccnc2)Oc2cc(C#CC3CCCC3)ccc2S1(=O)=O` reads 41.2% (inactive). `CO[C@@H]1CN(C)C(=O)c2cc(NS(=O)(=O)c3ccc(Cl)cc3)ccc2OC[C@H](C)N(C(=O)NC(C)C)C[C@H]1C`: the max activity is -5.33% [at 8 µM] (inactive). The result for `CCCN1C[C@H](C)[C@@H](OC)CN(C)C(=O)c2cc(NC(=O)c3cccc(OC)c3)ccc2OC[C@@H]1C` reads 12.1% (inactive); that for `CO[C@H]1CN(C)C(=O)c2ccc(NC(C)=O)cc2OC[C@H](C)N(Cc2cccc(F)c2)C[C@H]1C`, -6.29% [at 1.95 µM] (inactive). The result for `CCC(=O)Nc1ccc2c(c1)C(=O)N(C)C[C@H](OC)[C@@H](C)CN(C(=O)CN1CCOCC1)[C@@H](C)CO2` reads -6.29% [at 0.5 µM] (inactive); that for `CCCC#Cc1ccc([C@@H]2[C@@H](CO)N(S(=O)(=O)c3cccc(F)c3)[C@H]2C#N)cc1`, 12.2% [at 1.95 µM] (inactive). The result for `CCC(=O)Nc1ccc2c(c1)OC[C@@H](C)N(C(=O)CC)C[C@@H](C)[C@@H](OC)CN(C)C2=O` reads 3.79% [at 0.5 µM] (inactive); that for `C[C@H](CO)N1C[C@H](C)[C@H](CN(C)Cc2cccnc2)Oc2cc(C#CC3CCCC3)ccc2S1(=O)=O`, 20.9% (inactive).

As for `COc1ccc(NC(=O)Nc2cccc3c2O[C@H](CN(C)C(=O)NC2CCCCC2)[C@@H](C)CN([C@@H](C)CO)C3=O)cc1`, the max activity was 7.95% (inactive). To `CO[C@@H]1CN(C)C(=O)c2cc(NC(=O)c3ccccc3)ccc2OC[C@H](C)N(C)C[C@@H]1C` belongs 18.3% (inactive); to `CN(C)C(=O)C[C@H]1CC[C@H](NC(=O)C2CCOCC2)[C@@H](CO)O1`, -6% (inactive); to `COCC(=O)N1C[C@@H](C)[C@@H](OC)CN(C)C(=O)c2ccc(NC(=O)NC(C)C)cc2OC[C@@H]1C`, 17.9% (inactive). To `CCCC(=O)Nc1ccc2c(c1)C(=O)N(C)C[C@H](OC)[C@H](C)CN(Cc1ccccc1)[C@@H](C)CO2` belongs 25.4% (inactive); to `COCC(=O)Nc1ccc2c(c1)OC[C@@H](C)N(Cc1ccccc1OC)C[C@@H](C)[C@@H](OC)CN(C)C2=O`, 16.6% (inactive); to `CO[C@@H]1CN(C)C(=O)c2ccc(NC(C)=O)cc2OC[C@H](C)N(Cc2cccc(F)c2)C[C@H]1C`, 17.2% (inactive). For the compound `C[C@H]1CN([C@@H](C)CO)C(=O)c2c(c3ccccc3n2C)-c2ccccc2CO[C@H]1CN(C)Cc1cccc(C(=O)O)c1`, the max activity was -5.44% [at 0.5 µM] (inactive).

For the compound `COc1ccc(-c2ccc([C@@H]3[C@@H](C#N)N(C(=O)C4CCCC4)[C@H]3CO)cc2)cc1`, the max activity is 25.6% (inactive). The result for `C/C=C/c1ccc2c(c1)O[C@@H](CN(C)C(=O)Cc1ccncc1)[C@H](C)CN([C@@H](C)CO)S2(=O)=O` reads 11.6% (inactive); that for `C[C@@H]1CN([C@H](C)CO)S(=O)(=O)c2ccc(C#CC3CC3)cc2O[C@H]1CN(C)Cc1ccccc1F`, 11.3% [at 1.95 µM] (inactive). To `COCC(=O)Nc1ccc2c(c1)OC[C@@H](C)N(Cc1ccccc1)C[C@@H](C)[C@@H](OC)CN(C)C2=O` belongs -9.27% [at 1.95 µM] (inactive); to `CCCNC(=O)Nc1ccc2c(c1)C(=O)N(C)C[C@@H](OC)[C@H](C)CN(Cc1ccccc1)[C@@H](C)CO2`, 16.6% (inactive). To `COc1cccc(C#Cc2ccc3c(c2)O[C@@H](CN(C)C)[C@@H](C)CN([C@H](C)CO)S3(=O)=O)c1` belongs 29.6% (inactive); to `CC(C)CC#Cc1ccc2c(c1)O[C@@H](CN(C)Cc1cccnc1)[C@@H](C)CN([C@@H](C)CO)S2(=O)=O`, 22.6% (inactive).

`O=C(C[C@@H]1C[C@H]2c3cc(NC(=O)Nc4ccc(C(F)(F)F)cc4)ccc3O[C@H]2[C@@H](CO)O1)NCCc1ccccc1`: the max activity is 46.3% (inactive). To `COc1ccc(-c2ccc([C@@H]3[C@@H](C#N)N(C(=O)c4cccc(F)c4)[C@H]3CO)cc2)cc1` belongs 19.5% (inactive); to `COc1ccc(C#Cc2ccc3c(c2)O[C@@H](CN(C)C)[C@H](C)CN([C@H](C)CO)S3(=O)=O)cc1`, 12.4% [at 8 µM] (inactive); to `CCC(=O)Nc1ccc2c(c1)OC[C@@H](C)N(CC1CCCCC1)C[C@@H](C)[C@@H](OC)CN(C)C2=O`, -9.08% [at 8 µM] (inactive). The result for `COc1cccc(NC(=O)N[C@H]2C=C[C@H](CC(=O)Nc3ccc(-c4ccccc4)cc3)O[C@@H]2CO)c1` reads 43% (inactive).

Take `C[C@H]1CN([C@@H](C)CO)S(=O)(=O)c2ccc(C3=CCCCC3)cc2O[C@H]1CN(C)Cc1ccncc1`: the max activity is 40.6% (inactive).

In the case of `C[C@H]1CN([C@@H](C)CO)C(=O)c2cc(/C=C/c3ccccc3)cnc2O[C@@H]1CN(C)C(=O)CN(C)C`, the max activity was -3.88% [at 0.5 µM] (inactive). On to `C[C@H](CO)N1C[C@H](C)[C@@H](CN(C)Cc2cccnc2)Oc2cc(C3=CCCCC3)ccc2S1(=O)=O`, for which the max activity was 29% (inactive). As to `N#C[C@@H]1[C@@H](c2ccc(C#Cc3ccccc3F)cc2)[C@H](CO)N1C(=O)C1CCCCC1`, the max activity was 38.8% (inactive). To `C[C@@H]1CN([C@@H](C)CO)C(=O)c2c(c3ccccc3n2C)-c2ccccc2CO[C@H]1CN(C)S(=O)(=O)c1cccc(C#N)c1` belongs 31.4% (inactive). The result for `O=C(C[C@@H]1C[C@H]2c3cc(NC(=O)Nc4ccc(C(F)(F)F)cc4)ccc3O[C@H]2[C@@H](CO)O1)NCc1ccc(Cl)cc1` reads -9.79% [at 8 µM] (inactive); that for `C[C@@H]1CN([C@H](C)CO)S(=O)(=O)c2ccc(C3=CCCCC3)cc2O[C@H]1CN(C)Cc1ccncc1`, -20.4% [at 1.95 µM] (inactive). To `CN1C(=O)c2cc(NC(=O)c3ccc(C(F)(F)F)cc3)ccc2OC[C@H]2O[C@H](CC(=O)NCc3ccc4c(c3)OCO4)CC[C@H]21` belongs -12.1% [at 0.5 µM] (inactive); to `C[C@@H]1CN([C@@H](C)CO)C(=O)c2cc(C#C[C@@H](C)O)cnc2O[C@@H]1CN(C)Cc1ccc(-c2ccccc2)cc1`, 27.9% (inactive); to `CCCNC(=O)[C@@H]1[C@@H](CO)[C@@H]2Cn3c(cccc3=O)[C@H]1N2C(=O)NCCC`, -6.96% (inactive).

Regarding `CO[C@@H]1CN(C)C(=O)c2cc(NC(=O)Nc3cccc(Cl)c3)ccc2OC[C@H](C)N(C(=O)Nc2c(C)noc2C)C[C@H]1C`, the max activity was -9.85% (inactive). To `COC(=O)[C@@H]1[C@@H](CO)[C@@H]2Cn3c(ccc(-c4cccc(F)c4)c3=O)[C@@H]2N1C(C)=O` belongs 11.6% [at 8 µM] (inactive); to `COC(=O)[C@H]1[C@H](CO)[C@H]2Cn3c(ccc(-c4cccc(F)c4)c3=O)[C@H]2N1S(C)(=O)=O`, 23.4% (inactive); to `COCC1CC(c2ccccc2)OC(c2ccc(NC(=O)CCCCCCC(=O)O)cc2)O1` (stereo not given), 17.9% (inactive).

As for `CC(C)CC#Cc1ccc2c(c1)O[C@H](CN(C)Cc1ccc(F)cc1)[C@H](C)CN([C@H](C)CO)S2(=O)=O`, the max activity was 23.3% [at 8 µM] (inactive). Take `C[C@@H]1CN([C@@H](C)CO)S(=O)(=O)c2ccc(/C=C/c3ccccc3)cc2O[C@@H]1CN(C)Cc1cccnc1`: the max activity was -27.8% [at 1.95 µM] (inactive). With `C[C@H]1CN([C@@H](C)CO)S(=O)(=O)c2ccc(/C=C/c3ccccc3)cc2O[C@@H]1CN(C)C`, the max activity is 16.2% (inactive).

With `C[C@H]1CN([C@@H](C)CO)S(=O)(=O)c2ccc(/C=C/c3ccccc3)cc2O[C@@H]1CN(C)Cc1cccnc1`, the max activity was -24.8% [at 0.5 µM] (inactive).

In the case of `CC(C)CC#Cc1ccc2c(c1)O[C@H](CN(C)Cc1ccc(F)cc1)[C@@H](C)CN([C@@H](C)CO)S2(=O)=O`, the max activity was 30.5% [at 1.95 µM] (inactive). On to `C[C@@H]1CN([C@H](C)CO)S(=O)(=O)c2ccc(/C=C/c3ccccc3)cc2O[C@H]1CN(C)C`, for which the max activity is 57% (inactive).
